# Laboratory results from PubChem BioAssay (NCI).
# This is part of a sample that, as a whole, favours compounds with a hit. Of some 83,000 tested, about 20% had one in any assay.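 Each cell line was grown in a 96-well plate and treated with one concentration of compound for 48 hours. Values below 10 were considered active.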 A number with no mark means an inactive call. Activity calls are given as the source filed them.
# Key:
# Experiment in all cases: NCI-60 one-dose screen, 48 h (100 = growth as untreated, 0 = no growth, -100 = all killed)
# SK-MEL-2 melanoma = conditions: 10 µM unless noted
# EKVX NSCLC = conditions: 10 µM unless noted
# SN12C renal = conditions: 10 µM unless noted
# UO-31 renal = conditions: 10 µM unless noted
# TK-10 renal = conditions: 10 µM unless noted
# ACHN renal = conditions: 10 µM unless noted
# CAKI-1 renal = conditions: 10 µM unless noted
# A498 renal = conditions: 10 µM
# HL-60(TB) leukemia = conditions: 10 µM unless noted
# CCRF-CEM leukemia = conditions: 10 µM unless noted
# MOLT-4 leukemia = conditions: 10 µM unless noted
# SR leukemia = conditions: 10 µM unless noted
# RPMI-8226 leukemia = conditions: 10 µM unless noted
# OVCAR-8 ovarian = conditions: 10 µM unless noted
# OVCAR-5 ovarian = conditions: 10 µM unless noted
# OVCAR-4 ovarian = conditions: 10 µM unless noted
# SK-OV-3 ovarian = conditions: 10 µM unless noted
# IGROV1 ovarian = conditions: 10 µM unless noted
# OVCAR-3 ovarian = conditions: 10 µM unless noted
# HS 578T breast = conditions: 10 µM unless noted
SMILES,growth (SK-MEL-2 melanoma),growth (EKVX NSCLC),growth (SN12C renal),growth (UO-31 renal),growth (TK-10 renal),growth (ACHN renal),growth (CAKI-1 renal),growth (A498 renal),growth (HL-60(TB) leukemia),growth (CCRF-CEM leukemia),growth (MOLT-4 leukemia),growth (SR leukemia),growth (RPMI-8226 leukemia),growth (OVCAR-8 ovarian),growth (OVCAR-5 ovarian),growth (OVCAR-4 ovarian),growth (SK-OV-3 ovarian),growth (IGROV1 ovarian),growth (OVCAR-3 ovarian),growth (HS 578T breast)
Cc1sc2c(c1C)C(c1ccc(Cl)cc1)=N[C@@H](CC(=O)OC(C)(C)C)c1nnc(C)n1-2,48.8%,42.2%,49.5%,13.4%,22.5%,31.1%,21.6%,-11.8% (active),4.3% (active),38.7%,48.3%,19.2%,23.5%,53%,45.4%,42.6%,39.3%,31.4%,20%,-4.04% (active)
CC(CO)NC1CCCCC1 (configuration not stated),110%,102%,111%,86.8%,94.9%,109%,109%,77.6%,116%,123%,98.9%,104%,112%,103%,102%,102%,111%,102%,115%,–
N#C[Se]Cc1cc(-c2ccccc2)n(-c2ccc(S(N)(=O)=O)cc2)n1,-35.9% (active),-1.91% (active),6.49% (active),-25.6% (active),-29.7% (active),1.16% (active),0.316% (active),-61.4% (active),-44.5% (active),-16.4% (active),-28.4% (active),-32.5% (active),-33.5% (active),6.01% (active),-42.6% (active),2.52% (active),-42.6% (active),-35.6% (active),-80.6% (active),–
C=CCc1cc2c(cc1OCC)OCO2,104%,91.1%,98.8%,95.4%,92%,111%,102%,91.3%,98.1%,106%,113%,126%,112%,103%,95.7%,108%,80.3%,121%,107%,93.2%
COc1ccc(S(=O)(=O)N(Cc2ccc3c(c2)C=CC(C)(C)O3)c2ccccc2)cc1OC,97.1%,58.1%,95.9%,67.4%,102%,61.3%,61.7%,77.8%,70.6%,72%,74.4%,75.9%,46.2%,79.9%,103%,70.6%,90.7%,75.6%,74.3%,–
C[S+]1C=Cc2ccccc2C1c1ccc(Cl)cc1 (configuration not stated),92.7%,90.6%,96%,75.6%,101%,99.3%,72.7%,96%,91.3%,73.7%,85.7%,93.4%,40.8%,95.2%,118%,66.5%,116%,-85.2% (active),89.8%,77.7%
O=C([O][Hg][CH2]C1OCCOC1[CH2][Hg][O]C(=O)c1ccccc1)c1ccccc1 (configuration not stated),95.4%,123%,76.2%,-94.8% (active),-99.5% (active),-99.5% (active),-94.7% (active),132%,-24.7% (active),-15.8% (active),-8.85% (active),2.54% (active),12.3%,90%,112%,-89.2% (active),122%,46.3%,-98.2% (active),113%
O=C(CC1(O)C(=O)Nc2ccc(Cl)cc21)c1ccc(C(=O)NCC2CCC3(CC2)OOC2(CCCCC2)OO3)cc1 (configuration not stated),12.7%,-64.2% (active),28.2%,-81.1% (active),-52.7% (active),-87.3% (active),-85.9% (active),26.9%,-62% (active),-41.3% (active),-39.9% (active),-48.2% (active),-42.4% (active),3.83% (active),47.4%,14.4%,57.2%,-18.6% (active),-76.8% (active),16.1%
C[N+]12CN3CN(CN(C3)C1)C2,96.2%,96.4%,112%,95.5%,128%,108%,83.6%,109%,142%,73.8%,123%,138%,88%,100%,82.7%,105%,118%,91.2%,115%,98%
COc1cccc(C=NC(Cc2cnc[nH]2)C(=O)O)c1O (configuration not stated),70%,102%,97.5%,84.1%,139%,97.8%,86.5%,98.2%,189%,69.6%,120%,132%,48.1%,81.1%,85.5%,95.9%,102%,64.8%,102%,122%
Nc1ccc2c(c1)oc1ccccc12,102%,83.5%,94.6%,69.3%,135%,102%,82.5%,103%,78.3%,55.6%,85%,91%,79.3%,107%,98.3%,103%,115%,110%,103%,104%
Nc1ccc2c(c1)Cc1cc(Br)ccc1-2,112%,64.2%,85.3%,49%,123%,106%,98.1%,76.4%,47.8%,50%,71%,84.6%,79.8%,107%,110%,99.9%,101%,104%,114%,111%
CC[C@H](C)[C@H](NC(=O)C12CC(NC(C)=O)(C1)C2)C(=O)N(C)[C@H](C[C@@H](OC(C)=O)c1nc(C(=O)N[C@@H](Cc2ccccc2)C[C@H](C)C(=O)OC)cs1)C(C)C,48.8%,38.3%,30.9%,59%,50.4%,43.8%,63.5%,-14.8% (active),-10.1% (active),12.2%,21.4%,20.8%,6.56% (active),17.2%,44%,43.3%,27%,35.4%,-42.3% (active),15.8%
Oc1c(O)c(Cl)c(Cl)c(Cl)c1Cl,39.1%,36.6%,31.6%,3.66% (active),73.4%,32.2%,81.7%,63.7%,24.9%,35.3%,31.1%,24.3%,25.1%,-4.12% (active),77.7%,15.8%,64%,-33.3% (active),-11.7% (active),34.8%
CC12CCC(O)CC1=CCC1C2CCC2(C)C(O)CCC12 (configuration not stated),110%,71.9%,105%,98.5%,105%,107%,93.2%,81.1%,115%,94.9%,114%,106%,94.6%,112%,97.3%,110%,118%,113%,104%,105%
